Not all results are given here.
aSyn UTR act: Activators via SNCA 5'UTR binding, MLPCN; alpha-synuclein 5'UTR reporter, activators screen; activity score, % (tested at 7.5 µM), hits read low; 300,000 tested, 7.1% active; in the data active = activity score below about -60%
* hit, by the source's call.

SMILES	aSyn UTR act
c1ccc(-c2nnsc2Sc2ccccn2)cc1	-91*
Cc1cc(C)c(C#N)c(SCC(=O)c2cccs2)n1	-173*
Cc1ccc(/C=N/Nc2ncc(Cl)cc2Cl)s1	-148*
COc1ccccc1NC(=O)c1c(O)c2ccccc2[nH]c1=O	-76*
O=C(CNC(=O)c1ccccc1Br)N/N=C/c1cc(Br)ccc1O	70
Cc1cc2oc(=O)cc(CN3CCC(C)CC3)c2c(C)c1Cl	-88*
CC[C@@H](C)[C@H](CNC)NC[C@@H](Cc1cccc2ccccc12)NCCc1cccc(C(F)(F)F)c1	125
O=C(N/N=C/C=C/c1ccccc1)c1cc2c(ccc3ccccc32)o1	-80*
C/C(=N\NC(=O)c1ccncc1)c1ccc(NC(=O)c2ccc(Cl)cc2)cc1	-116*
CN(C)CCNC(=O)c1csc(Nc2cccc3ccccc23)n1	57
COc1ccc(-c2nc(NC(=O)Cn3c(=O)oc4ccccc43)sc2C)cc1	-70*
CCCOc1ccc(/C=N/Nc2ccc(C(=O)O)cc2)c(OCCC)c1	-109*
CC(C)c1ccc(NC(=O)c2cccc(Br)c2)cc1	-174*
Cc1c(N=c2c(=O)c3ccccc3c2=O)c(=O)n(-c2ccccc2)n1C	-140*
Cc1[nH]c(N=Nc2ccccc2)nc1N=Nc1ccccc1	63
CC(=O)c1cccc(NC(=O)c2ccc3ccccc3c2)c1	-145*
CC(/C=C1\NC(=S)NC1=O)=C\c1ccccc1	-62*
CCOc1ccc(-c2nc(C)c(C(C)=O)n2O)cc1	-173*
Cc1cc2ccccn2c1C(=O)Nc1cccc(Cl)c1	-113*
CCOc1ccccc1NC(=O)c1cc2ccccc2oc1=O	-95*
COc1cc(OC)cc(-c2nc(-c3ccccc3)no2)c1	-140*
O=c1cc(-c2ccccc2)[nH]c2ccccc12	68
c1ccc(Nc2scc(-c3ccccc3)[n+]2Cc2ccco2)cc1	-222*
CCOc1ccc(-c2nc(CCl)cs2)cc1OC	-104*
O=C(COc1ccccc1)N1CCc2ccccc21	-167*
SMILES	aSyn UTR act
C(=C\c1ccncc1)/c1ccccc1	-73*
Oc1ccc(/C=C/c2ccc3cccc(O)c3n2)cc1Br	-200*
O=C(Nc1ccc(Cl)cn1)Nc1ccccc1F	-153*
CSc1nc(N)nc(SCC(=O)c2ccc(C)cc2)c1C#N	-113*
O=C(CSc1ccc(C(F)(F)F)cc1[N+](=O)[O-])Nc1ccccc1	-75*
COc1ccc(NC(C)c2ccccc2)cc1 (stereo not drawn)	-91*
Cc1cccc(COc2ccc(/C=N/NC(=O)c3nnn(-c4nonc4N)c3COc3ccc(F)cc3)cc2)c1	-159*
CCOC(=O)c1ccc2nc(C)c(C)nc2c1	-88*
O=C1NC(=O)/C(=C\c2ccc(O)cc2O)S1	-77*
Cc1ccc(SCCC(=O)N2CCC(C)CC2)cc1	-92*
CCOc1ccc(-c2nc(C#N)c(NC3CC3)o2)cc1	-95*
CCNc1nc(Oc2ccc(C#N)cc2)cc(C(F)(F)F)n1	59
O=C(c1cc(-c2ccc3c(c2)OCO3)on1)N1CCN(c2ccccc2)CC1	-245*
Cc1cccc(/C=C2/Sc3ccc(C(=O)NCCCN4CCOCC4)cc3NC2=O)c1	-69*
CCC(=O)Nc1cccc(NC(=S)NC(=O)c2ccc(Cl)cc2)c1	-151*
COc1cccc(/C=N/Nc2snc(SC)c2C#N)c1O	-157*
CC(=O)c1ccccc1OCCOCCOCCOc1ccccc1C(C)=O	67
CCCn1cnc2c(cnn2-c2ccc(F)cc2)c1=O	-115*
Cc1nc2c(-c3ccc(F)cc3)cnn2c2c1CCC2	-87*
O=c1cc(-c2ccc(O)cc2)oc2cc(O)cc(O)c12	-269*
CCCCCn1cnc2c(sc3nc4c(cc32)CSC(C)(C)C4)c1=O	-130*
Cc1ccc(/C=C(\C#N)C(=O)Nc2ccccn2)o1	-164*
O=C(CNC(=S)NC(=O)c1cccs1)c1ccccc1	-74*
COc1ccc2[nH]c(=O)c(CN(Cc3cccs3)S(=O)(=O)c3cccc4nsnc34)cc2c1	76
CC1CCCCN1C(=O)COC(=O)c1n[nH]c2ccccc12 (stereo not drawn)	-73*
SMILES	aSyn UTR act
Cc1ccc(/C=C/c2nc3ccccc3c(=O)[nH]2)cc1	68
Cc1ccc(N(CC(=O)NCCSc2ccccn2)S(C)(=O)=O)cc1	-98*
O=C(Nc1nsc(-c2ccccc2)n1)c1ccc(F)cc1	-166*
CC(=O)Nc1cccc(C(=O)/C=C/c2ccc(N(C)C)cc2)c1	-71*
CCn1c(SCC(=O)N=Nc2c(O)[nH]c3ccccc23)nc2ccccc21	-79*
Nc1nc(SCc2ccccc2)[nH]c(=O)c1-c1ccccc1	-99*
O=C(Nc1ccc(NC(=O)C2CCCCC2)nc1)c1ccco1	-101*
Cc1cnc(NC(=O)CCc2ccccc2)s1	-383*
Brc1ccc2nc(-c3c[nH]c4ccccc34)cn2c1	-164*
Cc1cccc(OCCOC(=O)c2c(-c3ccccc3)noc2C)c1	-97*
O=[N+]([O-])c1ccccc1-c1ccc(C(=S)N2CCCC2)o1	-132*
C(=N\N=C\c1cccs1)/c1cccs1	-178*
CCOc1ccc2nc(NC(=O)COC)sc2c1	-97*
O=C(Nc1ccc(Cl)cc1)C1=Cc2ccccc2OC1	-150*
CC(/C=C/c1ccco1)=N/NC(=O)OC(C)(C)C	-129*
O=C(/C=C/NCc1cccnc1)c1ccc(-c2ccccc2)cc1	-81*
CCN(CC)CCOc1c(Br)ccc2c1sc1nc3n(c(=O)c12)CCC3	-111*
COc1cc(/C=N/N=C(\N)c2nonc2N)ccc1O	-78*
COCCNC(=S)N/N=C(\C)c1ccccc1O	-161*
O=C(N/N=C1/CC2C=CCC12)c1cccs1 (stereo not drawn)	-75*
CC(C)C(=O)NC(=S)Nc1sc2c(c1C(N)=O)CCCC2	-121*
Cc1ccc(C(=O)/C=C/c2ccc3c(c2)OCCO3)c(O)c1	-181*
CC(C)c1ccc(NC(=O)C2CC3CCC2C3)cc1 (stereo not drawn)	-197*
CC(C)CC(NC(=O)c1ccc(Cl)cc1)C(=O)OCC(=O)c1ccc2c(c1)NC(=O)CO2 (stereo not drawn)	96
Cc1ccc2nc(NC(=O)CCn3cccc3)sc2c1	-115*
SMILES	aSyn UTR act
O=c1c(-c2ccc(O)cc2)coc2cc(OC3OC(CO)C(O)C(O)C3O)ccc12 (stereo not drawn)	-82*
CC(/C=C/c1ccccc1F)=N\NC(=O)c1ccccc1	-144*
COc1ccc(/C=C(\C#N)c2nc3ccccc3[nH]2)cc1O	-144*
CSc1nsc(N/N=C/c2ccc3c(c2)OCO3)c1C#N	-231*
Cc1ccc(C(=O)c2c3ccc([N+](=O)[O-])cc3[n+]([O-])n2CCCN)cc1	63
Cc1cc(C)c(OCC(=O)Nc2ccc3c(c2)OCO3)cc1C	-112*
C/C(=N\O)c1sc(-c2ccccc2)nc1C	-140*
O=C(N/N=C/c1cccc([N+](=O)[O-])c1)c1c[nH]c2ccccc12	-124*
Fc1cc(Br)ccc1COc1ccc(-c2nnco2)cc1	-133*
Cc1ccc(C(=O)CC(=O)c2ccc(C(C)(C)C)cc2)cc1	-113*
O=C(Nc1nccs1)c1ccc(-c2ccccc2[N+](=O)[O-])o1	-135*
COc1cccc2cc(CC(=O)c3ccccc3)c(=O)oc12	-147*
CSc1ccccc1NC(=O)c1cc2ncc(Br)cn2n1	-182*
c1ccc(-n2nnc(-c3cccnc3)n2)cc1	-162*
c1cc2c(cc1C1CCCCC1)c1c3n2CCCNC3CCC1 (stereo not drawn)	87

Bioassay records from PubChem.
